In PubChem BioAssay AID1159580 (chemical genetic matrix, 2015):
In all, about 5,500 compounds went through this assay and about 2,000 (36%) were called active. Roughly 18% stayed inconclusive and do not appear here. Rule as the data show it: active = normalized growth mostly below about 0.91 (no sharp cut-off); inconclusive = no clear call, values can overlap the other calls; inactive = mostly above about 0.92. The list shows a part of the results.

Test: chemical genetic growth profiling, strain panel (AID 1159580);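 also: tested at 20 µM; growth read once vehicle control cultures reached saturation at 30 °C; 1 = growth at the plate median or of vehicle wells; lower values mean less growth of the strain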
Settings: growth OD

Measured: normalized growth

Clc1ccc(Cl)cc1
inactive: S. cerevisiae deletion strains, locus YAL013W, strain DEP1, active compounds read low 1.01 | S. cerevisiae deletion strains, locus YBR021W, strain FUR4, active compounds read low 1.01 | S. cerevisiae deletion strains, locus YBR229C, strain ROT2, active compounds read low 1.01 | S. cerevisiae deletion strains, locus YCL029C, strain bik1, active compounds read low 0.994 | S. cerevisiae deletion strains, locus YDL035C, strain GPR1, active compounds read low 1.02 | S. cerevisiae deletion strains, locus YDL074C, strain BRE1, active compounds read low 1.04 | S. cerevisiae deletion strains, locus YDL101C, strain DUN1, active compounds read low 1.02 | S. cerevisiae deletion strains, locus YDL134C, strain PPH21, active compounds read low 1 | S. cerevisiae deletion strains, locus YDL185W, strain tfp1, active compounds read low 0.968 | S. cerevisiae deletion strains, locus YDL192W, strain arf1, active compounds read low 0.983 | S. cerevisiae deletion strains, locus YDR101C, strain arx1, active compounds read low 0.986 | S. cerevisiae deletion strains, locus YDR150W, strain NUM1, active compounds read low 1 | S. cerevisiae deletion strains, locus YDR162C, strain NBP2, active compounds read low 1.01 | S. cerevisiae deletion strains, locus YDR318W, strain mcm21, active compounds read low 0.99 | S. cerevisiae deletion strains, locus YDR388W, active compounds read low 0.988 | S. cerevisiae deletion strains, locus YDR502C, strain sam2, active compounds read low 0.993 | S. cerevisiae deletion strains, locus YEL061C, strain CIN8, active compounds read low 1 | S. cerevisiae deletion strains, locus YER110C, active compounds read low 0.979 | S. cerevisiae deletion strains, locus YER155C, strain BEM2, active compounds read low 1.01 | S. cerevisiae deletion strains, locus YER167W, strain BCK2, active compounds read low 1.01 | S. cerevisiae deletion strains, locus YGL078C, strain dbp3, active compounds read low 0.974 | S. cerevisiae deletion strains, locus YGL086W, strain mad1, active compounds read low 1 | S. cerevisiae deletion strains, locus YGL248W, strain PDE1, active compounds read low 1.01 | S. cerevisiae deletion strains, locus YGR078C, strain PAC10, active compounds read low 1.02 | S. cerevisiae deletion strains, locus YGR135W, strain pre9, active compounds read low 0.99 | S. cerevisiae deletion strains, locus YGR229C, strain SMI1, active compounds read low 1.02 | S. cerevisiae deletion strains, locus YGR252W, strain gcn5, active compounds read low 0.964 | S. cerevisiae deletion strains, locus YHR030C, strain SLT2, active compounds read low 1.01 | S. cerevisiae deletion strains, locus YHR079C, strain IRE1 (second series), active compounds read low 0.989 | S. cerevisiae deletion strains, locus YHR094C, strain hxt1, active compounds read low 0.987 | S. cerevisiae deletion strains, locus YHR129C, strain ARP1, active compounds read low 1.01 | S. cerevisiae deletion strains, locus YHR200W, strain rpn10, active compounds read low 0.988 | S. cerevisiae deletion strains, locus YIL066C, strain RNR3, active compounds read low 1.02 | S. cerevisiae deletion strains, locus YIL073C, strain SPO22, active compounds read low 1.01 | S. cerevisiae deletion strains, locus YIL125W, strain kgd1, active compounds read low 0.972 | S. cerevisiae deletion strains, locus YIR030C, strain dcg1, active compounds read low 0.987 | S. cerevisiae deletion strains, locus YJL095W, strain BCK1, active compounds read low 1.02 | S. cerevisiae deletion strains, locus YJL134W, strain LCB3, active compounds read low 1.01 | S. cerevisiae deletion strains, locus YJL168C, strain set2, active compounds read low 0.983 | S. cerevisiae deletion strains, locus YJL187C, strain SWE1 (second series), active compounds read low 1.01 | S. cerevisiae deletion strains, locus YJR043C, strain POL32, active compounds read low 1 | S. cerevisiae deletion strains, locus YJR075W, strain HOC1, active compounds read low 1.01 | S. cerevisiae deletion strains, locus YKL009W, strain mrt4, active compounds read low 1 | S. cerevisiae deletion strains, locus YKL068W, active compounds read low 0.984 | S. cerevisiae deletion strains, locus YKL085W, strain MDH1 (second series), active compounds read low 0.982 | S. cerevisiae deletion strains, locus YKL085W, strain MDH1, active compounds read low 0.982 | S. cerevisiae deletion strains, locus YKL190W, strain CNB1, active compounds read low 1.02 | S. cerevisiae deletion strains, locus YKR001C, strain vps1, active compounds read low 0.989 | S. cerevisiae deletion strains, locus YLR039C, strain RIC1, active compounds read low 1.04 | S. cerevisiae deletion strains, locus YLR058C, strain SHM2, active compounds read low 1.01 | S. cerevisiae deletion strains, locus YLR102C, strain apc9, active compounds read low 0.993 | S. cerevisiae deletion strains, locus YLR262C, strain YPT6, active compounds read low 1.04 | S. cerevisiae deletion strains, locus YLR268W, strain sec22, active compounds read low 0.999 | S. cerevisiae deletion strains, locus YLR330W, strain CHS5, active compounds read low 1 | S. cerevisiae deletion strains, locus YLR342W, strain FKS1 (second series), active compounds read low 0.997 | S. cerevisiae deletion strains, locus YLR371W, strain rom2, active compounds read low 0.981 | S. cerevisiae deletion strains, locus YLR418C, strain cdc73, active compounds read low 0.974 | S. cerevisiae deletion strains, locus YML016C, strain PPZ1, active compounds read low 1.01 | S. cerevisiae deletion strains, locus YML032C, strain rad52, active compounds read low 0.986 | S. cerevisiae deletion strains, locus YML124C, strain tub3, active compounds read low 0.987 | S. cerevisiae deletion strains, locus YMR078C, strain ctf18, active compounds read low 0.99 | S. cerevisiae deletion strains, locus YMR223W, strain ubp8, active compounds read low 0.984 | S. cerevisiae deletion strains, locus YMR263W, strain SAP30, active compounds read low 1.01 | S. cerevisiae deletion strains, locus YMR307W, strain GAS1, active compounds read low 1.03 | S. cerevisiae deletion strains, locus YNL067W, strain RPL9B, active compounds read low 1.02 | S. cerevisiae deletion strains, locus YNL128W, strain TEP1, active compounds read low 1.02 | S. cerevisiae deletion strains, locus YNL153C, strain GIM3, active compounds read low 1.01 | S. cerevisiae deletion strains, locus YNL233W, strain BNI4, active compounds read low 1.02 | S. cerevisiae deletion strains, locus YNL250W, strain rad50, active compounds read low 0.963 | S. cerevisiae deletion strains, locus YNL271C, strain bni1, active compounds read low 0.98 | S. cerevisiae deletion strains, locus YNL298W, strain CLA4, active compounds read low 0.98 | S. cerevisiae deletion strains, locus YNL307C, strain MCK1, active compounds read low 0.991 | S. cerevisiae deletion strains, locus YNL322C, strain KRE1, active compounds read low 1.01 | S. cerevisiae deletion strains, locus YNR052C, strain pop2, active compounds read low 0.981 | S. cerevisiae deletion strains, locus YOL006C, strain TOP1, active compounds read low 1.05 | S. cerevisiae deletion strains, locus YOL012C, strain htz1 0.71 | S. cerevisiae deletion strains, locus YOL147C, strain pex11, active compounds read low 0.992 | S. cerevisiae deletion strains, locus YOR061W, strain CKA2, active compounds read low 1.01 | S. cerevisiae deletion strains, locus YOR069W, strain VPS5, active compounds read low 1.01 | S. cerevisiae deletion strains, locus YOR136W, strain idh2, active compounds read low 0.985 | S. cerevisiae deletion strains, locus YOR144C, strain elg1, active compounds read low 0.994 | S. cerevisiae deletion strains, locus YOR184W, strain ser1, active compounds read low 0.997 | S. cerevisiae deletion strains, locus YOR316C, strain cot1, active compounds read low 0.989 | S. cerevisiae deletion strains, locus YPL055C, strain LGE1, active compounds read low 1.02 | S. cerevisiae deletion strains, locus YPL241C, strain CIN2, active compounds read low 1.01 | S. cerevisiae deletion strains, locus YPR119W, strain clb2, active compounds read low 0.988 | S. cerevisiae deletion strains, locus YPR141C, strain kar3, active compounds read low 0.975 | S. cerevisiae deletion strains, locus YPR163C, strain tif3, active compounds read low 0.991 | S. cerevisiae deletion strains, locus YPR167C, strain met16, active compounds read low 0.985 | S. cerevisiae deletion strains, strain wtn01, active compounds read low 0.987 | S. cerevisiae strains, strain wild type, active compounds read low 1.01
